This is a sample that favours compounds with a hit; in the whole collection about 2.2% have one here.
TDP-43 yeast inh: inhibitors of TDP-43 toxicity in yeast; TDP-43 expressing yeast growth rescue, BacTiter-Glo, 24 h; 410,000 compounds, 1.8% hits; Potency, µM (series often up to 46.1 µM), inactives show top-dose growth rescue (activation), actives largely listed as activators; AID 652104; note: % of control where 0% means no effect; nearly all actives have a fitted effect of over 50% in size
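Yeast cells expressing TDP-43 under galactose induction are exposed to compounds for 24 hr at 30 deg C. BacTiter-Glo luminescence measures growth, so protective compounds score as activators.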
Abeta rescue: restores growth of yeast expressing A-beta42 peptide | yeast expressing A-beta42, growth rescue, OD600, 48 h; response scale: 0% DMSO, 100% iron-clioquinol control | Potency, µM (series often up to 46.1 µM), usual class: activators | 410,000 compounds, 0.063% hits | AID 1347071; note: nearly all actives have a fitted effect of over 55% in size
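Yeast growth medium received pinned compounds, then yeast cells expressing toxic A-beta were added; plates incubated at 30 C for 48 hr. Growth read as absorbance at 600 nm, normalized to DMSO and equimolar FeCl3 plus clioquinol controls.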
aSyn yeast inh: alpha-synuclein toxicity inhibition in yeast; Yeast expressing alpha-synuclein, growth rescue, BacTiter-Glo, 24 h; Potency, µM (doses to about 46.1 µM), without a hit: top-dose growth rescue (activation), actives largely listed as activators; 370,000 compounds, 0.14% hits; AID 652106; note: % of control where 0% means no effect; nearly all actives have a fitted effect of over 65% in size
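Screening used galactose-induced yeast with toxic alpha-synuclein levels, exposed to compound for 24 hr at 30 deg C. Cell growth, read with BacTiter-Glo luminescence, gave the measured signal.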
Mito fusion yeast: mitochondrial division inhibition or fusion activation; S. cerevisiae fusion-defective mutant growth rescue, CellTiterGlo 48 h; Potency, µM (series often up to 46.1 µM), inactives show top-dose growth rescue (activation), usual class: activators; 320,000 compounds, 0.23% hits; AID 485298; note: % of control where 0% means no effect; nearly all actives have a fitted effect of over 45% in size
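Temperature-sensitive fusion-defective S. cerevisiae (e.g. fzo1-1, mgm1-5) were grown with compound in YPEG medium (3% ethanol, 3% glycerol) for 48 hours at 37C. Growth rescue was measured as viability by CellTiterGlo luminescence after 10 minutes at ambient.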
FUS suppressor: suppressors of FUS proteinopathy in yeast; S. cerevisiae FUS-expressing, growth rescue, OD600, 24 h; Potency, µM (highest dose often 76.6 µM), actives largely listed as activators; 390,000 compounds, 0.24% hits; AID 1347120;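 note: plate controls were DMSO vehicle for no effect and reference control for full effect; nearly all actives have a fitted effect of over 55% in size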
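Read-out: OD at 600 nm after 24hr at 30C, reporting rescue of FUS-induced yeast toxicity. Cells at OD 0.005 in galactose (2%) minimal medium; compounds tested in a dilution series; CP55940 titration from 92uM final as control.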
* = called active by the depositor; i = inactive; ? = inconclusive; / = not tested or not shown; ! = a repeat was not active. Calls come from the whole dose curve; as a rule, active = well fitted curve in the direction sought with a large enough effect; inconclusive = small, poorly fitted or top-dose-only effect, or another doubt; inactive = no such curve, though single readings can be large; an effect the other way counts as inactive or inconclusive. Potency is the fitted concentration of half-maximal effect.

SMILES | TDP-43 yeast inh | Abeta rescue | aSyn yeast inh | Mito fusion yeast | FUS suppressor
COc1ccc(-n2c(C)nn(C)c2=O)cc1 | 12% | i | 0% | 0% | i
O=[N+]([O-])c1cc(Br)c(Nc2ccccc2)c([N+](=O)[O-])c1 | 3.5µM* | i | 6% | -75% | i
CCC(C)(C)NC(=O)C1CCCN(S(=O)(=O)c2ccc3c(c2)CC(C)N3C(=O)C2CC2)C1 (stereo not drawn) | 0% | i | 1% | 11µM* | i
CNC(=O)C(=O)Nc1ccc2c(c1)N(S(=O)(=O)c1cccs1)CCC2 | 16µM* | i | 9% | 4% | i
Fc1ccc(-c2n[nH]c(=S)n2N=Cc2cccc(OCc3ccccc3)c2)cc1 | / | / | / | / | i
CC(=O)OC12CCCN(C1)/C(=C/c1ccccc1)C2 (stereo not drawn) | / | / | / | / | i
O=C(CSc1nccn1-c1ccc(Cl)cc1)Nc1cccc2ccccc12 | 11µM* | i | / | / | i
Cc1ccccc1OCC(=O)NCC(=O)OCc1ccc2ccccc2c1 | / | / | -8% | / | /
c1ccc(-c2cc3ccccc3[nH]2)cc1 | 11µM* | i | -16% | -7% | i
Cc1nn(-c2ccc(F)cc2)c(N)c1C1(O)C(=O)Nc2ccccc21 (stereo not drawn) | 1% | i | 3% | 15% | i
Cc1ccc(Nc2ncnc3onc(C)c23)cc1Cl | 35µM* | i | / | / | i
CCN(CC)c1cc(C)c2cc(NC(=O)/C=C/c3ccccc3OC(C)C)ccc2n1 | ? | i | / | / | i
Cc1ccccc1N1CCN(S(=O)(=O)c2ccccc2)CC1 | 13µM* | i | 6% | 16% | i
CC(C)(C)c1ccc(C2=CC(c3ccccc3F)n3ncnc3N2)cc1 (stereo not drawn) | -3% | i | 1% | / | ?
CN(CCO)C1CN(Cc2cn(Cc3ccccc3C(F)(F)F)nn2)S(=O)(=O)C1 (stereo not drawn) | / | / | / | / | i
COc1ccc(C(=O)c2ccc([N+](=O)[O-])cc2Cl)cc1 | 11µM* | i | 5% | 21% | i
CCc1nnc(NC(=O)c2ccccc2NC(=O)C2CCN(C(=O)c3ccco3)CC2)s1 | / | / | 0% | / | /
Cc1cccc(-c2nc3nc(C)cc(NC(C)c4ccccc4)n3n2)c1 (stereo not drawn) | 25µM* | i | -9% | / | i
COc1ccc(C2=CC(=O)CC(c3ccc(F)cc3)C2)cn1 (stereo not drawn) | 18µM* | i | 6% | / | i
Cc1cc(C)c(C(N)=O)c(SCC(=O)c2cc(C)n(-c3cc(C)on3)c2C)n1 | 35µM* | i | 6% | / | i
O=C(c1cc(-c2ccco2)on1)N1CCCc2ccccc21 | 6% | i | -2% | 11% | 35µM*
CCCCCCNc1ccc(/C=C/c2ccnc3ccccc23)cc1 | / | / | -65% | / | /
CC1=C(C(=O)N(C(C)C)C(C)C)CC(CC(=O)NCC2CCCCC2)C(=O)N1Cc1ccc(C(C)(C)C)cc1 (stereo not drawn) | 37µM* | / | / | / | ?
Cc1ccc(C(=O)N(Cc2ccc(N(C)C)cc2)CC2CCCO2)cc1 (stereo not drawn) | 8% | i | / | / | i
Cc1cccc(C(=O)NC(=S)NNC(=O)c2cccs2)c1 | ? | i | -6% | -5% | /
SMILES | TDP-43 yeast inh | Abeta rescue | aSyn yeast inh | Mito fusion yeast | FUS suppressor
COc1ccc([C@H]2CC(=O)C=C(c3ccc(Cl)c(C(F)(F)F)c3)C2)cc1OC | 16µM* | i | 0% | 4% | ?
Cc1cc(Cl)cc(Cl)c1OCC(=O)NCc1ccco1 | 14µM* | i | 5% | -6% | i
COc1cccc(N(Cc2nnc3n2CCCCC3)C(=O)Nc2cccc(Cl)c2)c1 | 5% | i | 0% | / | i
Oc1c(C(c2ccccc2)N2CCN(c3cccc(Cl)c3)CC2)sc2nc(-c3ccco3)nn12 (stereo not drawn) | 12% | i | / | / | i
Cc1cccc(C)c1OCC(=O)Nc1ccc2c(c1)OCCO2 | 14µM* | i | 0% | 0% | i
O=C(Nc1ccccc1C(=O)N1CCN(c2cccc(Cl)c2)CC1)C1=CSCCO1 | ? | ? | 17% | 35µM* | i
Cc1cccc(S(=O)Cc2ccc(C(=O)NC3CCCCCC3)o2)c1 (stereo not drawn) | 26% | i | / | / | i
Cc1ccc(C)c(S(=O)(=O)c2nnn3c2nc(NCc2ccc4c(c2)OCO4)c2sccc23)c1 | 6% | i | / | / | i
Cc1cccc(OCCC(=O)NO)c1 | / | / | 17% | / | /

From PubChem
